Screening results as filed in PubChem BioAssay.
NPR1 antag: Natriuretic polypeptide receptor (hNpr1) antagonism - Primary qHTS; Atrial natriuretic peptide receptor 1 (Homo sapiens), P16066; AID 1347048, 2019; Potency, µM (top dose mostly 46.3 µM), inactives show at the highest dose activity change, negative = inhibition, usual class: inhibitors; 76,000 tested, 1.6% active; HEK293 hNpr1 GloSensor cGMP, ANP-stimulated luminescence; calls by dose curve; note: potency is the fitted concentration of half-maximal effect; % is set by controls: 0 for no effect and ±100 for the full control effect; nearly all actives have a fitted effect of over 60% in size
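HEK293 cells stably expressing human Npr1 and cGMP GloSensor pGS-40F, loaded 2 h with 2% GloSensor reagent, given compound 30 min at room temperature. Luminescence read before and 20 min after 0.1 nM hNppA.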
GPT2 inh: Primary qHTS assay for inhibitors of Glutamate pyruvate transaminase 2 (GPT2) | Recombinant GPT2, coupled pyruvate oxidase/HRP Amplex Red fluorescence | Potency, µM (doses to about 57.7 µM), inactives show at the highest dose activity change, negative = inhibition, most hits filed as inhibitors | Alanine aminotransferase 2 (Homo sapiens), Q8TD30 | 100,000 tested, 0.25% active; note: potency is the fitted concentration of half-maximal effect; % is set by controls: 0 for no effect and ±100 for the full control effect; nearly all actives have a fitted effect of over 60% in size
Target sequence (Q8TD30 whole entry, looked up): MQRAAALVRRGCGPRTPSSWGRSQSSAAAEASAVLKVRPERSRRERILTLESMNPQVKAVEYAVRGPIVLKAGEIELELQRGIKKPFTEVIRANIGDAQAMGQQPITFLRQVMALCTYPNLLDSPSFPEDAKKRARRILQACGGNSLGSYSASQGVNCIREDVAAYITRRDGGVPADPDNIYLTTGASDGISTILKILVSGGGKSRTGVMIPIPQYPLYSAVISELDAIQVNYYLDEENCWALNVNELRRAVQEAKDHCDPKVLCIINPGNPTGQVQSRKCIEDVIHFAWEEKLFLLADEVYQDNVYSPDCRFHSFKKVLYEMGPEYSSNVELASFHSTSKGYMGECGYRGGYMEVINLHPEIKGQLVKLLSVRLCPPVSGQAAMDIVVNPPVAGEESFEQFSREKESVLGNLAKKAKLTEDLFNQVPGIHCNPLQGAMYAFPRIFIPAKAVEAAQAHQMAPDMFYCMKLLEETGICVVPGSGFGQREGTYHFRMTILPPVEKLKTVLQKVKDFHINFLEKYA
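Inhibition is scored from Amplex Red fluorescence generated when pyruvate oxidase and HRP act on pyruvate released by GPT2. Reactions contain 10ng/uL enzyme, 250uM a-KG and 2mM L-alanine and run 30 min at room temperature.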
FLuc inh: Firefly luciferase inhibition profiling of diverse chemical library using quantitative high-throughput screening; purified P. pyralis luciferase, luminescence, biochemical; Potency, µM (titrated, usually from 115 µM), hits mostly inhibitors; 76,000 tested, 2.5% active; AID 1347043, 2019; note: potency is the fitted concentration of half-maximal effect; % is set by controls: 0 for no effect and ±100 for the full control effect; nearly all actives have a fitted effect of over 65% in size
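FLuc 10nM, D-luciferin 10uM, ATP 10uM, Mg acetate 10mM, Tris acetate pH 7.5, Tween/BSA; cpd qHTS; enzyme added last; CCD luminescence.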
HEK293 tox: Cytotoxic Profiling in HEK 293 Cell Line of Diverse Libraries Using Quantitative High-Throughput Screening | Potency, µM (doses to about 115 µM), inactives show top-dose activity change, negative = cytotoxicity, hits mostly inhibitors | 94,000 tested, 6.6% active | HEK 293 viability, ATP luminescence (CellTiter-Glo), 48-72 h; note: potency is the fitted concentration of half-maximal effect; % is set by controls: 0 for no effect and ±100 for the full control effect; nearly all actives have a fitted effect of over 60% in size
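Cytotoxicity was scored by loss of ATP-coupled luminescence (CellTiter-Glo) in HEK 293 cells. Compound treatment ran 48 or 72 hr at 37 degree Celsius, 5% CO2, 95% humidity.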
NIH3T3 tox: Cytotoxic Profiling in NIH 3T3 Cell Line of Diverse Libraries Using Quantitative High-Throughput Screening. NIH 3T3 viability, CellTiter-Glo ATP luminescence, 48-72 h. Potency, µM (top dose mostly 96.7 µM), for the others: at the top dose activity change, negative = cytotoxicity, most hits filed as inhibitors. 94,000 tested, 4.3% active. AID 1345082, 2018; note: potency is the fitted concentration of half-maximal effect; % is set by controls: 0 for no effect and ±100 for the full control effect; nearly all actives have a fitted effect of over 55% in size
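Cells were seeded at 400 per well, treated with pin-transferred compound, and kept 48 or 72 hr at 37 °C before CellTiter-Glo addition and luminescence imaging of cellular ATP.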
GPT2 inh cnf: Confirmatory qHTS assay for inhibitors of Glutamate pyruvate transaminase 2 (GPT2); shares compounds with GPT2 inh; GPT2 enzyme, coupled Amplex Red pyruvate fluorescence; Potency, µM, most hits filed as inhibitors; 95 tested, 90% active; AID 1671187, 2021
Starred values were filed as active, the others as inactive; i = inactive; ? = inconclusive; . = no result given; [ ] = dose if it differs, or a comment. Sampled rows, rich in hits. Any-hit rate of the full collection: about 10%. Unless noted, calls come from the whole dose curve; as a rule, active = well fitted curve in the direction sought with a large enough effect; inconclusive = small, poorly fitted or top-dose-only effect, or another doubt; inactive = no such curve, though single readings can be large; an effect the other way counts as inactive or inconclusive.

SMILES	NPR1 antag	GPT2 inh	FLuc inh	HEK293 tox	NIH3T3 tox	GPT2 inh cnf
COc1ccc(C(=O)N2CCC(N3C(=O)[C@H]4CN(Cc5ccccc5)C[C@H]4C3=O)CC2)cc1	.	0.5%	.	?	?	.
CN(C)C(=O)NCCNC(=O)c1ccc(-c2cncnc2)cc1	.	.	.	0.4%[172 µM]	-18.3%[138 µM]	.
O=C(O)C=Cc1ccc(O)c(O)c1	.	4.32µM*	.	.	.	3.43*
COc1cccc([S+](=O)([O-])N2CCNc3cnc(Nc4ccc(N5CCOCC5)cc4)nc3C2)c1	2.3%	1.12µM*	i	?	-6.6%	1.22*
CCC(C)C(=O)N1CCC2(CCc3nn(Cc4ccccc4)c(=O)n3CC2)CC1 (centres undefined)	.	-13.5%	.	?	-31.6%	.
Cc1ccc(C2NC(=O)N(CC(=O)Nc3ccccc3)C3=C2C(=O)OC3)cc1 (centres undefined)	-8.6%	4.1%	i	?	?	.
COCCNC(=O)c1cc(N2CCOCC2)cc2c1OCCN2C	.	.	.	.	.	1.57*
CN1CCCN(Cc2ccc3c(c2)OCO3)c2ccccc21	.	?	.	?	?	3.06*
CN1C[C@@H](NS(=O)(=O)Cc2ccccc2)C[C@H]1c1nc(-c2ccc3c(c2)OCO3)no1	-11.0%	-2.9%	i	-25.7%	-31.1%	.
O=C(CCC[C@H]1NC[C@@H]2C[C@H]1CN(Cc1ccccc1)C2)Nc1ccc(N2CCOCC2)cc1	-4.1%	7.08µM*	?	0.4%	-15.9%	4.85*
Cc1ccc(S(=O)(=O)c2nnn3c2nc(NC2CCCC2)c2ccccc23)cc1C	.	i	.	-23.4%	-25.3%	.
COCCCN1CCc2c(n(Cc3ccccc3)n(-c3ccccc3)c2=O)C1	-24.6%[70.6 µM]	-4.7%[88.5 µM]	i	?	?	.
COc1cccc(CN2CCNc3cnc(Nc4ccccc4)cc3C2)c1	?	?	i	89.1µM*	?	4.98*
Cn1cc(CN2CCNc3cnc(Nc4ccccc4)cc3C2)cn1	.	.	.	.	.	2.8*
O=C1CC2(CCN(C(=O)c3ccccc3)CC2)Oc2ccccc21	2.5%[70.6 µM]	-4.0%[88.5 µM]	i	?	?	.
Cc1cc(CN(C)c2cc(C3CC(N)C3)nc(N)n2)no1 (centres undefined)	-12.7%	-6.6%	i	0.9%	i	.
